# Screening results: PubChem, National Center for Advancing Translational Sciences (NCATS)
# TRHR PAM – allosteric enhancers of human TRH receptor; TRHR cells, fluo-8 calcium fluorescence, EC20 TRH enhancement; P34981; AID 493056; enhancement, % at 2 µM; actives 0.66% (n = 360,000); in the data active = enhancement above about 30%; also: 0% is about no effect
# Target sequence (P34981 whole entry, looked up): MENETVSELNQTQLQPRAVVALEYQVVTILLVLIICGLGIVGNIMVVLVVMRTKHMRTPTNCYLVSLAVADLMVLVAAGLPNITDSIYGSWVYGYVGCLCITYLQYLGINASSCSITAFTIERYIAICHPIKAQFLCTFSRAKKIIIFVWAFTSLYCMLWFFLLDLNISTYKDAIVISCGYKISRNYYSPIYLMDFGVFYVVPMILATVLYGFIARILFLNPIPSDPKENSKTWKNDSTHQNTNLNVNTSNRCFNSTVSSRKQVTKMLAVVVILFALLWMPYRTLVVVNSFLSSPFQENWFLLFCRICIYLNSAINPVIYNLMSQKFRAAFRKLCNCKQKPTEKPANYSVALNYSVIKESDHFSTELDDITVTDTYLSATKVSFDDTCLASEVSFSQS
#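 Enhancer read-out: after compound pinning and an initial kinetic agonist-mode read, an EC20 of TRH (10 nM final) was injected and fluo-8 calcium signal (Ex 480/Em 530) followed at 1 s/cycle for 100 cycles in TRHR-expressing cells.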
# TRHR agonist – TRH receptor (human) agonism; P34981; actives 0.18% (n = 360,000); TRHR cells, calcium flux fluo-8, FDSS agonist mode; AID 493084; activation, % at 2 µM; also: 0% is about no effect
#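 Steps: seed TRHR cells overnight; add fluo-8 no-wash Ca dye, RT 30 min–1.5 h; record 10 s baseline; pin-transfer compounds; monitor fluorescence 1 cycle/s for the agonist window. Calcium increases flag candidate agonists.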
# D1 potentiator – potentiators of human D1 dopamine receptor; potentiation, % at 10 µM; actives 0.036% (n = 360,000); P21728; HEK293 TREx D1 cells, calcium flux, dopamine EC20 potentiation; in the data active = potentiation above about 30%; also: 0% is about no effect
# D1 ag – agonists of human D1 dopamine receptor | activation, % at 2 µM | actives 1% (n = 360,000) | HEK293 T-REx D1 cells, calcium flux, agonist mode | AID 504660; also: 0% is about no effect
#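 Tetracycline-induced HEK293 TREx D1 cells, force-coupled to calcium signalling, were dye-loaded with a no-wash calcium kit. Compound was pin-added after a 10 s baseline. Fluorescence was read kinetically at 1 cycle/s for 180 s, with calcium rises flagged as agonism.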
# Epigenetic reg – epigenetic control regulation, reporter derepression | actives 0.2% (n = 280,000) | Potency, µM (top dose mostly 53.9 µM), without a hit: top-dose GFP activation, usual class: activators | AID 1865 | murine LDR cells, GFP reporter derepression, 30 h; active = well fitted activation curve with a large enough effect; also: potency is read from the fitted curve at half-maximal effect; % of control where 0% means no effect; nearly all actives have a fitted effect of over 60% in size
#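 GFP-positive cell count by laser-scanning cytometry (objects 20–120 um) after 30 h, 37 C compound exposure of murine LDR cells; reporter is CMV-GFP integrated at a silenced locus, inducible by HDAC or DNMT inhibitors.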
# D1 antagonist – antagonists of human D1 dopamine receptor; P21728; HEK293 TREx D1 cells, calcium flux, dopamine EC80; hits give low values; activity change, negative = inhibition, % at 10 µM; actives 3.2% (n = 360,000); in the data active = activity change below about -30%; also: % is scaled to controls: 0 for no effect and ±100 for the full control effect
#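 Antagonism measured as reduced calcium response to an EC80 dopamine addition following 180 s compound pre-read; cells were inducible HEK293 Trex D1 plated overnight at 30 C, read kinetically at 1 cycle/sec.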
# Active calls of the source: *; ? = inconclusive; · = no result shown; ! = not active in a repeat. In the library only some 4.6% were active in any assay of this set; here they are far more common. Rule as the data show it, unless noted: active = activation above about 30%; inactive = the rest.
SMILES,TRHR PAM,TRHR agonist,D1 potentiator,D1 ag,Epigenetic reg,D1 antagonist
COc1ccc(-c2noc(N3CCC(C(=O)Nc4ccc(OC)cc4OC)CC3)n2)cc1,2,0,-14,9,·,-31*
O=C1Nc2ccc(Cl)cc2C12Nc1ccccc1-c1nnc(SCc3ccccc3F)nc1O2 (centres undefined),4,-1,-11,3,-2%,-45*
Cc1ccccc1Cn1cc(S(=O)(=O)c2ccc(Cl)cc2)c(=O)c2cc3c(cc21)OCO3,5,1,1,3,-2%,5
O=C(NCCN1CCCC1)c1ccc(Br)cc1,9,0,31*,1,·,5
CC(=O)c1c(C)[nH]c(C(=O)Nc2nc(-c3ccc(Cl)cc3)cs2)c1C,8,0,-15,21,5%,-32*
CC1=NN(c2cccc([N+](=O)[O-])c2)C(=O)C1,-6,1,-2,43*,0%,-10
CCCCCCC(C)n1[nH]c(=O)cc1N (centres undefined),26,0,-14,1,0%,-32*
Cc1cc(C)c(OCC(=O)N(Cc2ccc(N(C)C)cc2)CC2CCCO2)c(C)c1 (centres undefined),3,-1,0,1,4%,5
COc1ccc(NC(=O)CSc2oc(-c3ccc(F)cc3)nc2S(=O)(=O)c2ccc(C)cc2)c(OC)c1,-3,0,1,3,15%,25
COCC1CCN(C(=O)c2cc(COc3ccccc3SC)on2)C1 (centres undefined),2,-1,-2,1,·,-14
CCC(C)NCCOCCOc1ccc(Cl)c(C)c1C (centres undefined),7,2,-3,34*,-1%,-4
CCN(CC)c1ccc2cc(-c3nc4ccccc4[nH]3)c(=O)oc2c1,-23,207*,-10,547*,2.8µM*,-77*
CCOc1ccc(C(C)NC(=S)NCc2ccc(F)cc2)cc1 (centres undefined),0,3,0,59*,·,1
CCc1ccc(NC(=O)C(Cc2ccccc2)NS(=O)(=O)c2ccc3c(c2)CCN3C(C)=O)cc1 (centres undefined),-12,4,-3,4,2%,-11
O=S(=O)(c1ccccc1Oc1ccc(Cl)cc1Cl)N1CCCCC1,-4,-1,-1,5,5%,-47*
CCC(=O)Nc1ccc(C(=O)N/N=C/c2cc(Br)c(OC)cc2OC)cc1,0,0,-8,2,-1%,-31*
COc1ccc(NC(=O)C2CCN(C(=O)N3CCOc4ccccc43)CC2)cc1,9,0,-1,3,4%,14
CC(N)(C(=O)O)c1ccc(P(=O)(O)O)cc1 (centres undefined),·,·,·,·,0%,·
COc1ccc(S(=O)(=O)N2CCCC(C(=O)O)C2)cc1 (centres undefined),1,0,-2,0,-1%,2
COC1=C/C(=C/c2c(N)n3cc(C)sc3nc2=O)C=CC1=O,15,9,-4,30*,13%,5
CCC(C(=O)C(C)C(O)C(C)CCc1ccc(C)c(O)c1C(=O)O)C1OC(CC)(C2CC[C@@](O)(CC)C(C)O2)CC1C (some centres undefined),·,·,·,·,0%,·
CCC/C=C(\CCC)C(NS(=O)(=O)CC12CCC(CC1=O)C2(C)C)c1ccc(C(=O)OC)cc1 (centres undefined),·,·,·,·,2%,·
COc1ccc(C2/C=C\CN(S(=O)(=O)/C=C/c3ccccc3)CC(=O)N2Cc2ccc(F)cc2)cc1 (centres undefined),-2,-1,-5,16,3%,-36*
CCC(=O)N1CCc2cc(CNS(=O)(=O)c3cc(OC)ccc3OC)ccc21,5,0,-6,0,?,3
CCC(C(=O)NCCc1c[nH]c2cc(OC)ccc12)c1ccccc1 (centres undefined),3,-1,-2,2,·,-80*
SMILES,TRHR PAM,TRHR agonist,D1 potentiator,D1 ag,Epigenetic reg,D1 antagonist
COc1cccc(OC)c1OCCOc1ccc(C(=O)c2ccccc2)cc1,-9,-1,-6,22,0%,-35*
CCN1/C(=C/c2cc[n+](CCCS(=O)(=O)[O-])c3ccccc23)Sc2ccccc21,-1,1,6,0,13µM*,2
O=C(NCc1ccccc1)c1ccc2c(c1)sc1nc(-c3ccc(F)cc3)cn12,-3,0,1,-1,0%,3
O=C(NCC(c1cccnc1)N1CCc2ccccc21)c1ccc(F)cc1 (centres undefined),-3,0,-3,17,4%,-18
C=Cc1ccc(Cn2c(=O)n(-c3cccc(Cl)c3)c(=O)c3c4c(sc32)CN(C(C)=O)CC4)cc1,1,0,-6,4,2%,10
CCOc1ccccc1NC(=O)COC(=O)/C=C/c1ccc(OC)c(OC)c1,3,0,-4,6,0%,-38*
CCCCCCCCCCCCC(=O)N1CCCC[C@H]1CNC(=O)[C@@H](N)CCCCN,·,·,·,·,1%,·
COc1ccc(S(=O)(=O)c2nnn(-c3cccc(OC)c3)c2N)cc1,-1,2,-2,30,1%,1
FC(F)(F)c1cccnc1Oc1ccc(C2=NCCS2)cc1,-1,8,-2,37*,7%,-6
CC(C)C[C@H](NC(=O)c1nc[nH]c1C(=O)NC(c1ccccc1)c1ccccc1)C(=O)OC(C)(C)C,-12,0,-5,11,4%,-33*
CCCSCCCNC(=O)CN1C(=O)COc2ccc(S(=O)(=O)N3CCCC3)cc21,6,0,3,2,-1%,-38*!
N#Cc1c(NC(=O)c2ccc(Br)o2)n(-c2ccccc2)c2nc3ccccc3nc12,3,6,-5,5,2%,-3
CCCOc1ccc(C(=O)Nc2sc3c(c2C(=O)OCC)CCCCC3)cc1,5,0,-1,-1,-2%,-31*
Cc1cc(C)c(NC(=O)Cn2c(=O)n(CC3CCCO3)c(=O)c3ccccc32)c(C)c1 (centres undefined),3,0,0,1,-2%,-7
CNC(=O)[C@@H](Cc1ccccc1)N(C)C(=O)[C@@H](Cc1ccc2ccccc2c1)N(C)C(=O)/C=C/CC(C)(C)N,·,·,·,·,-2%,·
CCOC(=O)c1c(C)[nH]c(CCC(=O)NCCCN2CCN(c3cc(Cl)ccc3C)CC2)c1C,-3,0,-4,27,-2%,-12
COC(=O)c1sc(S(=O)(=O)N2CCCCC2C)c(C(=O)OC)c1C (centres undefined),20,-1,-1,1,·,-59*
CC(=O)c1ccc(OCc2cc(C(=O)N3CCC(Oc4ccccc4C)CC3)no2)cc1,-6,1,-6,26,·,-53*
COc1ccccc1NC(=O)CCCN1C(=O)C(c2ccccc2)Oc2cccnc21 (centres undefined),3,-2,-7,3,·,-2
COc1cc(/C=C(\C#N)c2nc3ccccc3s2)ccc1OCC(=O)Nc1ccccc1,0,3,-17,15,3.2µM*,-6
Cc1cc(O)c(C=O)c2c1C(=O)Oc1c(COC(=O)/C=C/C(=O)O)c(O)c(C(=O)O)c(C)c1O2,·,·,·,·,6%,·
